From PubChem BioAssay (NCATS) come the findings set out here.

The nature of assay [1]: Quantitative High-Throughput drug screen in 47 multiple myeloma cell lines against the NCATS MIPE library collection: FR4_PLB cell viability assay (AID 1918924; note: nearly all actives have a fitted effect of over 35% in size). In a few lines:
(§1)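 Luminescent ATP measurement with CellTiter-Glo gives viability, scaled between DMSO-only wells (100%) and media-only wells (0%). Cells, 500 per well, faced library compounds for 48 hours at 37C.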

Assay [2] in a line: Quantitative High-Throughput drug screen in 47 multiple myeloma cell lines against the NCATS MIPE library collection: Delta47_JCRB cell viability assay (AID 1918925; note: nearly all actives have a fitted effect of over 45% in size). In a few lines:
(§2)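 Viability readout: CellTiter-Glo luminescence following 5 min room-temperature incubation with reagent. Prior exposure: 48 h, 37C, humidified 5% CO2, 500 cells per well.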

Assay [3] can be described thus: Quantitative High-Throughput drug screen in 47 multiple myeloma cell lines against the NCATS MIPE library collection: AMO1_DSMZ cell viability assay (AID 1918927; note: nearly all actives have a fitted effect of over 30% in size). In a few lines:
as §2

Assay [4] is described as follows: Quantitative High-Throughput drug screen in 47 multiple myeloma cell lines against the NCATS MIPE library collection: ARP1_JJKsccF8 cell viability assay (AID 1918928; note: nearly all actives have a fitted effect of over 40% in size). The method in brief:
(§3)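 Myeloma cells, 500 per well, were exposed to MIPE 4.0 drugs by pin transfer for 48 h at 37 °C, 5% CO2. Viability was read as ATP luminescence with CellTiter-Glo, normalised to DMSO-only (100%) and medium-only (0%) wells.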

Assay [5] is described as follows: Quantitative High-Throughput drug screen in 47 multiple myeloma cell lines against the NCATS MIPE library collection: ARD_JJKsccE7 cell viability assay (AID 1918929). The method in brief:
as §2

Assay [6] can be described thus: Quantitative High-Throughput drug screen in 47 multiple myeloma cell lines against the NCATS MIPE library collection: Karpas620_DSMZ cell viability assay (AID 1918959). Note: nearly all actives have a fitted effect of over 30% in size. The method in brief: as §1
The nature of assay [7]: Quantitative High-Throughput drug screen in 47 multiple myeloma cell lines against the NCATS MIPE library collection: KMM1_JCRB cell viability assay (AID 1918960). Note: nearly all actives have a fitted effect of over 30% in size. In a few lines: as §3
The nature of assay [8]: Quantitative High-Throughput drug screen in 47 multiple myeloma cell lines against the NCATS MIPE library collection: EJM_DSMZ cell viability assay (AID 1918926; note: nearly all actives have a fitted effect of over 30% in size). In a few lines: as §2

Each structure is given as a SMILES string. Results filed as inconclusive are left out. The source made the active and inactive calls. Calls come from the whole dose curve; as a rule, active = well fitted cell-killing curve with a large enough effect; inconclusive = small, poorly fitted or top-dose-only effect, or effect the other way; inactive = no such curve, though single readings can be large or run the other way.
Potency is the fitted concentration of half-maximal effect.

Regarding `CCN[C@H]1C[C@H](C)S(=O)(=O)c2sc(S(N)(=O)=O)cc21`, the Potency entry in assay [1], in assay [2], in assay [3], in assay [4], in assay [5] and in assay [6] was “inactive” throughout. Further, the Potency entry in assay [7] is “inactive”.
Consider `Nc1nc(=S)c2[nH]cnc2[nH]1`, for which the Potency was 1.66 µM (active) in assay [1], 2.96 µM (active) in assay [2] and 1.32 µM (active) in assay [4]. The Potency entry in assay [5] and in assay [7] was “inactive” in each case.
With `CC(C)Cn1cnc2c(N)nc3ccccc3c21`, in assay [1], the Potency entry was “inactive”. Besides, the values for the Potency in assay [8], in assay [3] and in assay [5] were 5.26 µM (active), 4.18 µM (active) and 5.9 µM (active), respectively.
With `CCCCS(=N)(=O)CCC(N)C(=O)O` (stereo not given), the Potency result in assay [1], in assay [2], in assay [3], in assay [4] and in assay [7] was “inactive” in each case.
For the molecule `COc1c(N2CCNC(C)C2)c(F)cc2c(=O)c(C(=O)O)cn(C3CC3)c12` (stereo not given), the Potency result in assay [1], in assay [8], in assay [3], in assay [4], in assay [5] and in assay [6] was “inactive” throughout.
For `COC(=O)Nc1nc2ccc(S(=O)c3ccccc3)cc2[nH]1` (stereo not given), the Potency in assay [1] was 7.43 µM (active); in assay [2], 6.62 µM (active); in assay [4], 16.6 µM (active). Further, the Potency entry in assay [6] and in assay [7] was “inactive” in each case.
Regarding `NS(=O)(=O)c1cc2c(cc1Cl)NC(C(Cl)Cl)NS2(=O)=O` (stereo not given), the Potency entry in assay [1], in assay [8], in assay [3], in assay [4], in assay [5] and in assay [7] was “inactive” in each case.
Consider `CS(=O)(=O)c1ccc([C@@H](O)[C@@H](CO)NC(=O)C(Cl)Cl)cc1`, for which the Potency result in assay [1], in assay [8], in assay [3] and in assay [6] was “inactive” each time. Also, in assay [5], the Potency is 13.2 µM (active).
`C[C@]12C=CC(=O)C=C1CC[C@@H]1[C@@H]2C(=O)C[C@@]2(C)[C@H]1CC[C@]2(O)C(=O)CO`: the Potency result in assay [1], in assay [8], in assay [3], in assay [4], in assay [6] and in assay [7] was “inactive” each time.
For `NC(=O)c1cccnc1`, the Potency result in assay [1], in assay [8], in assay [3], in assay [4], in assay [5] and in assay [7] was “inactive” in each case.
As for `Nc1ccc(S(=O)(=O)Nc2ccccn2)cc1`, the Potency result in assay [1], in assay [8], in assay [3], in assay [4], in assay [5] and in assay [7] was “inactive” in each case.
For `CC(=O)[C@H]1CC[C@H]2[C@@H]3CC=C4C[C@@H](O)CC[C@]4(C)[C@H]3CC[C@]12C`, the Potency result in assay [1], in assay [2], in assay [3], in assay [5], in assay [6] and in assay [7] was “inactive” each time.
With `CC(C)(Sc1cc(C(C)(C)C)c(O)c(C(C)(C)C)c1)Sc1cc(C(C)(C)C)c(O)c(C(C)(C)C)c1`, the Potency result in assay [1], in assay [3] and in assay [4] was “inactive” in each case. Moreover, in assay [2], the Potency is 5.26 µM (active).
With `C#CCN[C@@H]1CCc2ccccc21`, the Potency entry in assay [1], in assay [2], in assay [3], in assay [4], in assay [5] and in assay [6] was “inactive” throughout. In addition, the Potency entry in assay [7] is “inactive”.
As for `CCN(CC)CCn1c(=O)c(Cc2ccc(OC)cc2)nc2ccccc21`, the Potency entry in assay [1], in assay [8], in assay [3], in assay [4], in assay [5] and in assay [7] was “inactive” each time.
`OC(Cn1cncn1)(Cn1cncn1)c1ccc(F)cc1F`: the Potency result in assay [1], in assay [8], in assay [4], in assay [5], in assay [6] and in assay [7] was “inactive” each time. Besides, in assay [3], the Potency is 0.0418 µM (active).
`CCCOc1ccc(C(=O)OCCN(CC)CC)cc1N`: the Potency result in assay [1], in assay [8], in assay [3], in assay [4] and in assay [7] was “inactive” each time.
Take `Cn1nnc2c(C(N)=O)ncn2c1=O`: the Potency entry in assay [1], in assay [8], in assay [3], in assay [4], in assay [5] and in assay [6] was “inactive” in each case. Also, the Potency entry in assay [7] was “inactive”.
Consider `CCn1cc(C(=O)O)c(=O)c2cc(F)c(N3CCNCC3)cc21`, for which the Potency result in assay [1], in assay [2], in assay [3], in assay [5], in assay [6] and in assay [7] was “inactive” in each case. In addition, the Potency in assay [4] was 8.33 µM (active).
Turning to `CN(Cc1cc(Br)cc(Br)c1N)C1CCCCC1`, the Potency entry in assay [1], in assay [2], in assay [3], in assay [4], in assay [5] and in assay [6] was “inactive” throughout.
As for `CNS(=O)(=O)Cc1ccc2[nH]cc(CCN(C)C)c2c1`, the Potency entry in assay [1], in assay [8], in assay [3] and in assay [7] was “inactive” throughout.
As to `CC(C)(C#N)c1cc(Cn2cncn2)cc(C(C)(C)C#N)c1`, the Potency entry in assay [1], in assay [8], in assay [3], in assay [5] and in assay [7] was “inactive” throughout.
As for `O=c1cc(O)c(Cl)c[nH]1`, the Potency entry in assay [1], in assay [2] and in assay [4] was “inactive” throughout. Moreover, the Potency in assay [3] is 2.64 µM (active); in assay [5] it was 7.43 µM (active).
Take `CCC(=O)O[C@]1(C(=O)SCF)[C@H](C)C[C@H]2[C@@H]3C[C@H](F)C4=CC(=O)C=C[C@]4(C)[C@@]3(F)[C@@H](O)C[C@@]21C`: the Potency result in assay [1], in assay [2], in assay [3], in assay [4], in assay [5] and in assay [6] was “inactive” throughout. Moreover, in assay [7], the Potency result is “inactive”.
For `CO[C@@]12[C@H](COC(N)=O)C3=C(C(=O)C(C)=C(N)C3=O)N1C[C@@H]1N[C@@H]12`, the Potency is 26.4 µM (active) in assay [1], 23.5 µM (active) in assay [2] and 26.4 µM (active) in assay [4]. Also, the Potency result in assay [3], in assay [5] and in assay [7] was “inactive” throughout.
As for `COc1nc(N)nc2c1ncn2[C@@H]1O[C@H](CO)[C@@H](O)[C@@H]1O`, the Potency entry in assay [1], in assay [2], in assay [3], in assay [4], in assay [6] and in assay [7] was “inactive” throughout.
Turning to `COc1ccc2cc3[n+](cc2c1OC)CCc1cc2c(cc1-3)OCO2`, the Potency is 14.8 µM (active) in assay [1]; 5.26 µM (active) in assay [2]; 6.62 µM (active) in assay [4]; 5.9 µM (active) in assay [5]; 14.8 µM (active) in assay [6]; 10.5 µM (active) in assay [7].
With `S=P(N1CC1)(N1CC1)N1CC1`, the Potency entry in assay [1], in assay [8], in assay [4] and in assay [6] was “inactive” each time.
`O=c1oc2c(O)c(O)cc3c(=O)oc4c(O)c(O)cc1c4c23`: the Potency result in assay [1], in assay [2], in assay [5] and in assay [6] was “inactive” throughout.
For the molecule `NC(=O)N1c2ccccc2CC(=O)c2ccccc21`, the Potency result in assay [1], in assay [2], in assay [3], in assay [4], in assay [5] and in assay [6] was “inactive” each time. The Potency result in assay [7] was “inactive”.
Regarding `CC1CC2C3CCC4=CC(=O)C=C[C@]4(C)[C@@]3(F)[C@@H](O)C[C@]2(C)[C@@]1(O)C(=O)CO` (stereo not given in full), in assay [8], the Potency entry is “inactive”. In assay [3], the Potency was 0.833 µM (active).
On to `CC(C)(C)NC(=O)[C@H]1CC[C@H]2[C@@H]3CC[C@H]4NC(=O)C=C[C@]4(C)[C@H]3CC[C@]12C`, for which the Potency in assay [2] is 0.526 µM (active); in assay [8] it was 0.662 µM (active); in assay [3], 18.7 µM (active); in assay [5], 20.9 µM (active). The Potency result in assay [4] is “inactive”.
As for `CCC(C)(C)c1ccc(CC(C)CN2C[C@@H](C)O[C@@H](C)C2)cc1` (stereo not given in full), the Potency entry in assay [5], in assay [6] and in assay [7] was “inactive” throughout.
For `O=NN(CCCl)C(=O)NC1CCCCC1`, the Potency result in assay [8], in assay [3], in assay [4] and in assay [5] was “inactive” in each case.
For the molecule `CCCCCCNC(=O)n1cc(F)c(=O)[nH]c1=O`, the Potency entry in assay [8] is “inactive”. In addition, in assay [4], the Potency was 8.33 µM (active).
For `CC(C)OC(=O)OCOP(=O)(CO[C@H](C)Cn1cnc2c(N)ncnc21)OCOC(=O)OC(C)C`, the Potency entry in assay [1] was “inactive”. Moreover, the Potency in assay [3] was 20.9 µM (active); in assay [5], 23.5 µM (active); in assay [7], 20.9 µM (active).
For the molecule `O[C@@H](CNC[C@H](O)[C@H]1CCc2cc(F)ccc2O1)[C@@H]1CCc2cc(F)ccc2O1`, the Potency is 18.7 µM (active) in assay [2]; 26.4 µM (active) in assay [3]; 14.8 µM (active) in assay [4]; 20.9 µM (active) in assay [6]; 16.6 µM (active) in assay [7]. Moreover, the Potency entry in assay [8] is “inactive”.
As for `CC(C)C1CCC(C(=O)N[C@H](Cc2ccccc2)C(=O)O)CC1` (stereo not given in full), the Potency result in assay [2], in assay [8], in assay [3], in assay [4] and in assay [6] was “inactive” each time.
As for `Cc1oc(=O)oc1CN1CCN(c2cc3c(cc2F)c(=O)c(C(=O)O)c2n3C(C)S2)CC1` (stereo not given), the Potency entry in assay [2], in assay [3], in assay [5], in assay [6] and in assay [7] was “inactive” throughout. Also, the Potency in assay [4] is 14.8 µM (active).
`Cc1ncc([N+](=O)[O-])n1CCO`: the Potency result in assay [2], in assay [8], in assay [4], in assay [6] and in assay [7] was “inactive” each time.
Regarding `C[C@@H](CN1CC(=O)NC(=O)C1)N1CC(=O)NC(=O)C1`, the Potency result in assay [1], in assay [8] and in assay [7] was “inactive” throughout.
